From PubChem BioAssay come the findings set out here.

SMILES strings stand for the structures. Activity calls are given as the source filed them.

The subject of test [1] is Human papillomavirus type 1a protein E7 (residues 44-93). In words: HPV1a E7 fragment binders on microarrays, primary screen, biochemical, small-molecule microarray, residues 44-93, 635 nm fluorescence (AID 1108).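 Note: E7 fragment applied at 1 µg/mL in TBST for 1 h at 4 C; score combines spot fluorescence with its signal to noise ratio.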 The conditions noted are these: small-molecule microarray binding, fluorescence 635 nm; higher = more signal.
Test [2] is described as follows: modulators of HCV replicon luciferase signal, primary screen, HCV replication inhibitor project, Huh7 cells, luciferase reporter (AID 1109).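 Note: huh7 hepatoma cells harbouring a luciferase neomycin HCV replicon reporter; luciferase luminescence as measure of HCV replicon replication; test concentration not given here.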 To be noted: 48 h, higher = more signal.
For test [3], the target named is Left-right determination factor 2 (Homo sapiens) (UniProt O00292). In words: LEFTY2 binders on small-molecule microarrays, primary screen, biochemical, small-molecule microarray, 635 nm fluorescence scan (AID 1110). The conditions noted are these: LEFTY2 binding, higher = more signal.
Test [4] addresses Calmodulin-1 (Homo sapiens) (UniProt P0DP23). In words: CALM1 binders on microarrays, EGTA buffer, profiling panel, biochemical, small-molecule microarray, Cy5-labelled CALM1 (AID 1111).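 Note: labelled calmodulin applied in Tris saline Tween buffer holding calcium plus EGTA and DTT.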 The conditions noted are these: Cy5-CALM1 binding fluorescence, higher = more signal.
Test [5] has the same target. Kind of test: calcium-bound CALM1 binders on microarrays, profiling panel, artefact control for SMM control-protein annotation, biochemical, small-molecule microarray, Cy5-labelled CALM1, plus calcium (AID 1112).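 Note: score merges spot fluorescence with signal to noise from triplicate slides.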 To be noted: Cy5-CALM1 binding fluorescence, higher = more signal.
A short description of test [6]: small-molecule microarray binders of probe aWnt5a, primary screen, biochemical, biotinylated probe, 635/667 nm fluorescence (AID 1113).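 Note: score merges 667 nm fluorescence intensity with signal-to-noise per printed feature.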 To be noted: higher = more signal.
Test [7] can be described thus: small-molecule microarray binders of probe aShh, primary screen, biochemical, biotinylated probe, 635/667 nm fluorescence (AID 1114).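 Note: probe is biotin-labelled aShh protein from a stem cell growth factor screen; measures binding of labelled protein to compounds printed on the slide; score merges feature fluorescence at 667 nm with signal-to-noise.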 To be noted: higher = more signal.
The nature of test [8]: small-molecule microarray binders of probe aNog, primary screen, biochemical, biotinylated probe, 635/667 nm fluorescence (AID 1115).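 Note: probe is biotinylated aNog protein used at 0.15 µg/mL for 1 h at 4 C; z-score combines 667 nm fluorescence of each spot with its signal to noise.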 To be noted: higher = more signal.
In test [9] the target is Torsin-1A-interacting protein 1 (Homo sapiens) (UniProt Q5JTV8). Kind of test: LAP1 binders from COS7 cell lysate, primary screen, small-molecule microarray, 635/667 nm fluorescence (AID 1116). To be noted: COS7-hLAP1 lysate binding, 635 nm fluorescence, higher = more signal.
The target in test [10] is Alpha-bungarotoxin (Bungarus multicinctus) (UniProt P60615). In words: alpha-bungarotoxin binders on microarray, profiling panel, artefact control for SMM control protein annotation, biochemical, small-molecule microarray, Alexa647 label, 635/667 nm fluorescence (AID 1117). The conditions noted are these: alpha-BTX-A647 binding fluorescence, higher = more signal.
Test [11] has as its target Albumin (Bos taurus) (UniProt P02769). In words: bovine serum albumin binders on microarray, profiling panel, artefact control for SMM control protein annotation, biochemical, small-molecule microarray, Alexa647 label, 635/667 nm fluorescence (AID 1118).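 Note: score merges 667 nm emission intensity and signal-to-noise per printed compound spot.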 The conditions noted are these: BSA-A647 binding, fluorescence 635 nm, higher = more signal.
The nature of test [12]: small-molecule microarray binders of probe aXIP, primary screen, biochemical, NeuroSMM set, 635/667 nm fluorescence (AID 1119).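 Note: probe is the protein aXip251-270 applied at 1 µg/mL to compound-printed slides; binding of probe to printed compounds measured as 667 nm fluorescence plus signal to noise.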 To be noted: higher = more signal, called active from +8 up or from −8 down.
Test [13] can be described thus: small-molecule binders of probe aNOTCH3, primary screen, biochemical, small-molecule microarray, 635/667 nm fluorescence (AID 1120).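 Note: probe is a biotin-tagged antibody raised against NOTCH3 rather than NOTCH3 protein; score merges spot fluorescence near 667 nm with spot signal to noise.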 The conditions noted are these: higher = more signal.
Test [14] can be described thus: small-molecule binders of probe aNOTCH2, primary screen, biochemical, small-molecule microarray, 635/667 nm fluorescence (AID 1121).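 Note: score merges feature fluorescence read at 667 nm with its signal to noise.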 The conditions noted are these: higher = more signal.
The target of test [15] is Carbonic anhydrase 2 (Homo sapiens) (UniProt P00918). In words: CAII small-molecule binders, profiling panel, biochemical, small-molecule microarray, Alexa647-labelled CAII (AID 1122). The conditions noted are these: CAII-A647 binding fluorescence, higher = more signal.
Test [16] can be described thus: COS7 lysate on small-molecule microarray, probe aHis, 635 nm (AID 1123).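 Note: z-score combines 667nm fluorescence intensity with signal-to-noise per printed compound spot.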 To be noted: COS7 cell lysate, fluorescence, higher = more signal.
Test [17] can be described thus: compound binding in COS7 lysate, probe aLAP1, primary screen, cell lysate, small-molecule microarray (AID 1124).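 Note: lysate comes from COS7 cells expressing LAP1 and is applied at 0.3 µg/mL; score merges spot fluorescence near 667 nm with signal-to-noise over triplicate slides.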 The conditions noted are these: probe aLAP1, fluorescence, higher = more signal.
Test [18] deals with Sam68 (KHDRBS1). In words: Sam68 small-molecule binders, primary screen, biochemical, small-molecule microarray, 635 nm fluorescence (AID 1125).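 Note: score merges 667 nm channel intensity with signal to noise over triplicate slides.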 To be noted: small-molecule microarray binding, higher = more signal.
For test [19], the system named is Chordin-like protein 2 (CHRDL2). In words: CHRDL2 small-molecule binders, primary screen, biochemical, small-molecule microarray, 635 nm fluorescence (AID 1126).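 Note: printed compound slides probed with Chrdl2 protein at 4 µg/mL for 1 h at 4 C; score merges 667 nm emission intensity with signal to noise over three replicate slides.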 The conditions noted are these: small-molecule microarray binding, fluorescence 635 nm; higher = more signal.
Test [20] has as its target Concanavalin-A (Canavalia ensiformis) (UniProt P02866). In words: ConA small-molecule binders, primary screen, artefact control for SMM control protein annotation, biochemical, small-molecule microarray, Alexa647 label, 635 nm (AID 1127).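 Note: z combines 667 nm emission intensity with signal-to-noise across three replicate slides.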 The conditions noted are these: ConA-A647 binding fluorescence, higher = more signal.

Concanavalin-A (Canavalia ensiformis), sequence (P02866 whole entry, looked up): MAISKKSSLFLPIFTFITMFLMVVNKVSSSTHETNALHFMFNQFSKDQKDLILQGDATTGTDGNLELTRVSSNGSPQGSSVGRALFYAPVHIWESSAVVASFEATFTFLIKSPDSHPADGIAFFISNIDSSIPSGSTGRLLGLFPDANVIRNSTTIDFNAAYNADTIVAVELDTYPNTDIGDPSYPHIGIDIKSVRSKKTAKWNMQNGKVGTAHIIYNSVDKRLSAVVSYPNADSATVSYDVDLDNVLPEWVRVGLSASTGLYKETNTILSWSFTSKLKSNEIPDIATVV
Left-right determination factor 2 (Homo sapiens), sequence (O00292 whole entry, looked up): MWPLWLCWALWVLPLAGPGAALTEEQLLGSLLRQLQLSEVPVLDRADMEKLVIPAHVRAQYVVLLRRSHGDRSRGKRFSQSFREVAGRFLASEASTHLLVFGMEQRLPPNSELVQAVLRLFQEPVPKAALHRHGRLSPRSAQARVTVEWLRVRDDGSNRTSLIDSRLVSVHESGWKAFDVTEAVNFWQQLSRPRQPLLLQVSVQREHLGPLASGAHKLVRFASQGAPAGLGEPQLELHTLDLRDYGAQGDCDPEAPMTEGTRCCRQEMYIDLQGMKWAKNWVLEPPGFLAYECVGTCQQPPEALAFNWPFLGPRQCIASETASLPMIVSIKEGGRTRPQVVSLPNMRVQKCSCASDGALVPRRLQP
Albumin (Bos taurus), sequence (P02769 whole entry, looked up): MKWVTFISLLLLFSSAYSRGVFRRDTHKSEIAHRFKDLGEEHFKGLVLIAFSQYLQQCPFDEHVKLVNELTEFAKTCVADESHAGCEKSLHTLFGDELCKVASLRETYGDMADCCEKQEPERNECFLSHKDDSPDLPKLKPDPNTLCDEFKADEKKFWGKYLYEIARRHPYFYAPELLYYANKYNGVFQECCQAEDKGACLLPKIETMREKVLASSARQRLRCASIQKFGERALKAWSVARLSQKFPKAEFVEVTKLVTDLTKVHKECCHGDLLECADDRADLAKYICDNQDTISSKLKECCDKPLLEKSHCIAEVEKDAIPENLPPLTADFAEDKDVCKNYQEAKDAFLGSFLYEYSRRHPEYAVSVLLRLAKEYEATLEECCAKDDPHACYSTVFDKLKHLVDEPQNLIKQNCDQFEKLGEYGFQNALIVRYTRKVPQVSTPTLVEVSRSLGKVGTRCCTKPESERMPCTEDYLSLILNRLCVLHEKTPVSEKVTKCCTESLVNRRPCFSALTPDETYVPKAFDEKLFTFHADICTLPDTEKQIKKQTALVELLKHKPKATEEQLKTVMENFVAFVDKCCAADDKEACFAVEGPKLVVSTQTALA
Alpha-bungarotoxin (Bungarus multicinctus), sequence (P60615 whole entry, looked up): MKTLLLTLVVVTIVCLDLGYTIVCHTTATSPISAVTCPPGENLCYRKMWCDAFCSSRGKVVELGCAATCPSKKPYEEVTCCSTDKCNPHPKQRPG
Torsin-1A-interacting protein 1 (Homo sapiens), sequence (Q5JTV8 whole entry, looked up): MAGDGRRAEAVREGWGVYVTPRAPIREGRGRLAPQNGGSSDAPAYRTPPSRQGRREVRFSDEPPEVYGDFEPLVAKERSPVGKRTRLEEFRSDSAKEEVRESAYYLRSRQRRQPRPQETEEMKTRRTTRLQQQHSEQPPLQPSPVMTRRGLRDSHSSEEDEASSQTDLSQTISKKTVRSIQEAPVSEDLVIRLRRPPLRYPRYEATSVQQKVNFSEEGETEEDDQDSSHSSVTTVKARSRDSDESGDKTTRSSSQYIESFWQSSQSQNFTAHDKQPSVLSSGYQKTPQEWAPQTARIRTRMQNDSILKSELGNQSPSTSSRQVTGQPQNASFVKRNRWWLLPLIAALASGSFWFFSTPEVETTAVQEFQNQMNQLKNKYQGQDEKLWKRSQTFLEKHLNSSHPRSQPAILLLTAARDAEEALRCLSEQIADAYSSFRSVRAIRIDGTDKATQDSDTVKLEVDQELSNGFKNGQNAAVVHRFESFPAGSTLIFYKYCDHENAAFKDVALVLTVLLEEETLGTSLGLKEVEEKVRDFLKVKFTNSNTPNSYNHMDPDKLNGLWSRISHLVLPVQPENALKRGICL

Consider `O=C1O[C@@H](c2ccccc2)[C@@H](c2ccccc2)N2[C@@H](c3ccc(O)cc3)[C@]3(C(=O)Nc4ccc(C#CC5(O)CCCCCC5)cc43)[C@@H](C(=O)N3CCN(c4ncccn4)CC3)[C@H]12`, for which the composite z-score is 1.4 in test [1]; 0.114 in [3]; 1.03 in [4]; 0.137 in test [5]; -0.0721 in [6]; 0.255 in test [7]. In addition, the composite z-score in test [8] was 0.146; in test [9], 1.18; in [10], 1.21; in test [11], 0.77; in test [13], -0.0558; in test [14], -0.123. Besides, the composite z-score in test [15] was 0.604; in test [16], 1.87; in test [17], 0.333; in test [18], 1.31; in test [19] it was -0.106; in test [20] it was 1.13. In test [2], the z-score is -0.843. In addition, the composite Z-score in test [12] was 0.95 (inactive).

Consider `[N-]=[N+]=NCc1ccccc1[C@H]1OC(c2ccc(OCCCO)cc2)=N[C@@]1(Cc1ccccc1)C(N)=O`, for which the composite z-score in test [1] was 1.44; in [3], -0.709; in [4] it was 0.931; in test [5] it was 0.995; in test [6], 0.283; in [7] it was -0.0576. For the same compound, the composite z-score in test [8] worked out at 0.654; in test [9], 1.76; in test [10] it was 2.54; in test [11] it was 0.883; in [13], 0.391; in [14], 0.0029. Besides, the composite z-score in [15] is 0.589; in [16], 2.29; in test [17], 0.112; in test [18], 1.29; in test [19], -0.797; in test [20], 1.19. For the same compound, the z-score in test [2] was -1.46. Further, the composite Z-score in test [12] was -0.379 (inactive).

On to `CN(C)CCCNC(=O)[C@@]1(Cc2ccccc2I)c2ccccc2C(=O)N(Cc2ccccc2Cl)[C@H]1c1ccc(CO)cc1`, for which the composite z-score was -0.93 in [1]; -1.3 in test [3]; 1.48 in test [4]; 0.775 in [5]; 0.157 in [6]; -0.12 in [7]. Also, the composite z-score in [8] was -0.784; in test [9], 0.461; in test [10], 1.27; in test [11] it was 0.827; in test [13], 0.175; in [14], 0.2. In addition, the composite z-score in [15] is 0.522; in test [16], 1.44; in test [17] it was 0.507; in test [18], -0.035; in [19] it was -1.09; in test [20], 1.09. In addition, the z-score in [2] was -3.47. In addition, the composite Z-score in [12] is -0.175 (inactive).

Take `O=C1c2ccccc2[C@](Cc2ccccc2I)(C(=O)NCC(F)(F)F)[C@H](c2ccc(CO)cc2)N1Cc1ccccc1`: the composite z-score is 1.42 in test [1]; -0.38 in test [3]; 1.4 in [4]; 0.464 in [5]; -0.155 in test [6]; 0.0048 in test [7]. The composite z-score in test [8] was 0.0139; in test [9], 0.419; in [10], 0.928; in test [11], 0.684; in test [13] it was -0.0183; in [14] it was -0.112. For the same compound, the composite z-score in [15] was 0.593; in test [16] it was 2.19; in [17], 0.321; in test [18], 1.18; in [19], -0.213; in test [20] it was 1.11. In addition, in test [2], the z-score is -0.673. For the same compound, in test [12], the composite Z-score was 0.341 (inactive).

With `C=C(/C(=C/C[C@@H](OC(=O)c1ccncc1)c1ccccc1OCCO)c1cnc2ccccc2c1)C(C)C`, the composite z-score in test [1] is 1.4; in [3] it was 0.935; in test [4], 0.273; in [5], -0.531; in test [6], 0.0044; in test [7] it was -0.195. Moreover, the composite z-score in test [8] came to 0.0588; in [9], 1.23; in test [10] it was 3.08; in test [11], 0.635; in test [13], 0.306; in [14], 0.0002. The composite z-score was found to be 0.935 in test [15]; 1.5 in test [16]; 0.497 in test [17]; 1.3 in test [18]; 1.45 in [19]; 1.19 in test [20]. Moreover, the z-score in test [2] was -4.46. Moreover, the composite Z-score in test [12] is 0.718 (inactive).

For `O=C(N1CCOCC1)[C@@]1(CCS(=O)(=O)c2ccccc2)COC(c2ccc(OCCCO)cc2)=N1`, the composite z-score in [1] was 0.901; in test [3], -1.21; in test [4], 1.25; in [5], 0.0541; in [6], -0.124; in [7], 0.314. The composite z-score was -0.824 in [8]; 0.622 in [9]; -0.422 in [10]; 0.39 in test [11]; -0.0073 in [13]; -0.191 in [14]. The composite z-score was 0.704 in test [15]; 2.45 in test [16]; -0.0296 in [17]; 0.605 in [18]; -0.034 in test [19]; -0.257 in [20]. In addition, the z-score in test [2] is -1.18. Besides, in test [12], the composite Z-score was 0.667 (inactive).
